Experimental data published in PubChem BioAssay (NCI).
About 83,000 compounds went through this panel and 20% of them were active in at least one assay; those are over-represented in the sample as a whole.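 Compound tested at a single concentration for 48 hours in 96-well plates; a percent growth value below 10 was scored as active.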 Active and inactive are the calls of the source.

Assays:
Test in all cases: NCI-60 one-dose screen, 48 h (100 = growth as untreated, 0 = no growth, -100 = all killed)
Details in all cases: 10 µM unless noted
[1] = system: MOLT-4 leukemia
[2] = system: SR leukemia
[3] = system: RPMI-8226 leukemia
[4] = system: OVCAR-8 ovarian
[5] = system: OVCAR-5 ovarian
[6] = system: OVCAR-4 ovarian
[7] = system: SK-OV-3 ovarian
[8] = system: IGROV1 ovarian
[9] = system: OVCAR-3 ovarian
[10] = system: HS 578T breast
[11] = system: NCI/ADR-RES ovarian
[12] = system: T-47D breast
[13] = system: MDA-MB-435 melanoma
[14] = system: SW-620 colon
[15] = system: MCF7 breast
[16] = system: HCT-116 colon
[17] = system: HCC-2998 colon
[18] = system: KM12 colon
[19] = system: BT-549 breast

Measured: growth

COC(=O)[C@@H](C)C[C@H](Cc1ccccc1)NC(=O)c1csc([C@@H](C[C@H](C(C)C)N(C)C(=O)[C@@H](NC(=O)[C@H]2CCCN2C)C2CC2)OC(C)=O)n1
inactive: [1] 12.3% | [2] 11.2% | [3] 13.9% | [4] 33.4% | [5] 46.8% | [6] 51.6% | [7] 25.7% | [8] 27.1% | [11] 12.4% | [12] 40.9% | [14] 30.6% | [15] 21.7% | [17] 14.8%
active: [9] -34.5% | [10] 3.36% | [13] -20.6% | [16] 1.11% | [18] 1.92%

CS(=O)(=O)CCN1CC2CCCC(C2)C1
inactive: [1] 102% | [2] 93.9% | [3] 101% | [4] 104% | [5] 102% | [6] 102% | [7] 100% | [8] 115% | [9] 110% | [10] 102% | [11] 105% | [12] 102% | [19] 92.5% | [14] 111% | [15] 92.3% | [16] 94.7% | [17] 99.5% | [18] 111%

CC(=O)O[C@H](C[C@H](C(C)C)N(C)C(=O)[C@@H](NC(=O)[C@H]1CCCCN1C)C(C)C)c1nc(C(=O)N[C@@H](Cc2ccccc2)C[C@H](C)C(=O)O)c(C)s1
active: [2] 7.46% | [7] 6.87% | [11] 1.59% | [19] -8.43% | [13] -27%
inactive: [1] 20.7% | [3] 25.1% | [4] 20.1% | [5] 31% | [6] 50.6% | [8] 31.1% | [9] 12.5% | [10] 21.1% | [12] 45.7% | [14] 25.5% | [18] 15.6%

C=CC[PH+](c1ccccc1)c1ccccc1.C=CC[PH+](c1ccccc1)c1ccccc1.[Cl][Pt][Cl]
active: [1] 7.63% | [2] 1.56% | [3] -12.1% | [8] -17.4% | [9] -9.31% | [12] 0.0943% | [14] 2.38% | [16] 3.92%
inactive: [4] 20% | [5] 96.1% | [6] 39.7% | [7] 99.1% | [10] 55.8% | [11] 97% | [13] 64.9% | [15] 31.9% | [17] 94.9% | [18] 77.8%

C[N+](C)(C)Cc1cc(Cl)ccc1O
inactive: [1] 96.9% | [2] 104% | [3] 76.3% | [4] 99.4% | [5] 101% | [6] 92.8% | [7] 110% | [8] 95.1% | [9] 109% | [10] 103% | [11] 104% | [12] 99.4% | [13] 106% | [14] 97.9% | [15] 104% | [16] 106% | [17] 104% | [18] 108%

CCOC(=O)[C@@H](C)C[C@H](Cc1ccccc1)NC(=O)c1csc([C@@H](C[C@H](C(C)C)N(C)C(=O)[C@H](CCC(C)C)NC(=O)[C@H]2CCCCN2C)OC(C)=O)n1
active: [2] 4.32% | [7] 2.1% | [9] -1.34% | [10] 5.53% | [11] 4.75% | [19] -24.5% | [13] -1.75%
inactive: [1] 10.3% | [3] 12.6% | [4] 18% | [5] 28.2% | [6] 48.2% | [8] 26.1% | [12] 64.9% | [14] 25.4% | [17] 10% | [18] 13.9%

CCCCCCCCCCCCNC(c1ccccc1)C(O)c1ccccc1 (stereo unspecified)
inactive: [1] 61.7% | [3] 18.3% | [4] 67.9% | [5] 92.9% | [6] 10.5% | [7] 95.8% | [8] 53.7% | [9] 83.8% | [10] 106% | [11] 68.8% | [12] 70.4% | [13] 91.4% | [14] 48.1% | [15] 63.7% | [16] 12.2% | [17] 43.1% | [18] 74.9%
active: [2] -14.3%

CNC(=O)Oc1ccc(C(C)(C)C)cc1OC(=O)NC
inactive: [1] 81.6% | [2] 87.9% | [3] 95.5% | [4] 100% | [5] 108% | [6] 96.3% | [7] 88.4% | [8] 104% | [9] 102% | [10] 106% | [11] 104% | [12] 98.9% | [13] 97% | [14] 94.8% | [15] 93.9% | [16] 93% | [17] 103% | [18] 99.8%
